# Measurements: PubChem BioAssay (NCI)
# The panel holds about 83,000 compounds, 20% with a hit somewhere; the sample as a whole holds those more often.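 Method: cells in 96-well plates; compound added at one concentration; 48 h incubation; percent growth measured; values under 10 scored active.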 A number with no mark means an inactive call. Activity calls are given as the source filed them.
# Test system: HOP-92 NSCLC
# Test: NCI-60 one-dose screen, 48 h (100 = growth as untreated, 0 = no growth, -100 = all killed)
# Conditions: 10 µM unless noted
row,SMILES,growth
1,O=C(c1ccccc1)c1ccc2nc(-c3ccc(F)cc3)[nH]c2c1,90.5%
2,CC1(C)CC[C@]2(C(=O)O)CC[C@]3(C)C(=CCC4[C@@]5(C)C[C@@H](O)[C@@H]6OC(c7cccc(Br)c7)OC[C@@]6(C)C5CC[C@]43C)C2C1 (stereo not given in full),25.2%
3,C#CCOc1ccc(/C=N/Nc2nc(-c3cc4cc(OC)ccc4oc3=O)cs2)cc1OC,-0.0146% (active)
4,COc1cc2oc(-c3cccc(C(=O)Nc4ccc(Cl)cc4)c3)cc(=O)c2c(OCC(=O)N[C@@H](Cc2ccccc2)C(=O)O)c1OC,124%
5,Cn1cc(-c2cc3nc(-c4c[nH]c5ccc(Cl)cc45)cc(N)n3n2)c2ccccc21,-76.5% (active)
6,C#C[C@]1(O)CC[C@H]2[C@@H]3CC=C4c5sc(-c6ccc([N+](=O)[O-])cc6)nc5CC[C@]4(C)[C@H]3CC[C@@]21C,42.9%
7,O=C(CSc1nc2ccccc2c(=O)[nH]1)NCCN1CCCCC1,101%
8,CN(C)c1ccnc(NCCCSC(c2ccccc2)(c2ccccc2)c2ccccc2)c1,-2.94% (active)
9,O=C(O)c1cccc(-c2ccc(/C=N/NC(=O)c3[nH]c4ccc(Br)cc4c3-c3ccccc3)s2)c1,60.3%
10,C#CCOc1cc(N(CC)CC)ccc1C(C(=O)NC(C)(C)C)N(C(=O)C1CCc2cc(F)ccc2O1)c1cc(C)cc(C)c1 (stereo not given),9.21% (active)
11,COc1cc2c(c(OC)c1OC)C(=O)CC(c1cccc(NC(=O)c3cc(NC(=O)[C@@H](N)CO)ccc3C)c1)O2 (stereo not given in full),114%
12,C#CCOc1ccc(/C=N/Nc2nc(-c3ccc(F)cc3)cs2)cc1OC,34.2%
13,Cc1cc2c(cc1Cl)C(=O)/C(=C/c1ccc(F)cc1)O2,93.4%
14,COc1ccc2[nH]cc(-c3cc(N)n4nc(-c5cn(C)c6ccccc56)cc4n3)c2c1,-71% (active)
15,COc1ccc(Cc2nn(CC(=O)N/N=C/c3ccc(F)cc3)c(=O)c3c(C)noc23)cc1,-20.5% (active)
16,Cc1ccc(NCC(=O)Cn2cc(COc3ccc(C=Nc4cnc5ccccc5c4)cc3)nn2)cc1,116%
17,Cc1cccc(NC(=O)CN2CCN(c3ncnc4c3cnn4-c3ccccc3)CC2)c1,98.2%
18,COc1ccc2[nH]cc(-c3nnc(N)nc3-c3cn(C)c4ncc(Br)cc34)c2c1,6.98% (active)
19,COc1ccc(NC(=O)[C@H](C)N)cc1C(=O)Nc1cccc(C2CC(=O)c3c(cc(OC)c(OC)c3OC)O2)c1 (stereo not given in full),69.4%
20,CC1(C)CC[C@]2(C(=O)O)CC[C@]3(C)C(=CCC4[C@@]5(C)C[C@@H](O)[C@@H]6OC(c7ccco7)OC[C@@]6(C)C5CC[C@]43C)C2C1 (stereo not given in full),-1.27% (active)
21,COc1cc2c(c(OC)c1OC)C(=O)CC(c1cccc(NC(=O)c3cc(NC(=O)[C@H](C)N)ccc3Cl)c1)O2 (stereo not given in full),17.9%
22,Cc1ccc(C(=O)C(c2c[nH]c3ccccc23)c2c[nH]c3ccccc23)cc1,89.9%

# Test system: NCI-H522 lung
# Test: as above
# Conditions: 10 µM unless noted
row,SMILES,growth
1,O=C(c1ccccc1)c1ccc2nc(-c3ccc(F)cc3)[nH]c2c1,-59.7% (active)
2,CC1(C)CC[C@]2(C(=O)O)CC[C@]3(C)C(=CCC4[C@@]5(C)C[C@@H](O)[C@@H]6OC(c7ccc(F)cc7)OC[C@@]6(C)C5CC[C@]43C)C2C1 (stereo not given in full),8.38% (active)
3,N/C(=N\c1nc2ccccc2s1)NC(=O)Nc1ccc(Cl)cc1Cl,-78.6% (active)
4,CCCCSc1nc(Nc2ccc(S(N)(=O)=O)cc2)c(C#N)c(-c2cc(OC)c(OC)c(OC)c2)n1,63.2%
5,O=C(COc1ccc2c(c1)CCCC(=O)N2)NCc1ccccc1,89.1%
6,Nc1nc(-c2ccccc2)c(N=Nc2ccc([N+](=O)[O-])cc2Cl)s1,48.8%
7,CC1(C)CC[C@]2(C(=O)O)CC[C@]3(C)C(=CCC4[C@@]5(C)C[C@@H](O)[C@@H]6OC(c7cccc(Br)c7)OC[C@@]6(C)C5CC[C@]43C)C2C1 (stereo not given in full),16.3%
8,C#CCOc1ccc(/C=N/Nc2nc(-c3cc4cc(OC)ccc4oc3=O)cs2)cc1OC,42%
9,N#Cc1c(NCc2ccccc2)n[nH]c1Nc1ccccc1,82.3%
10,COc1cc2oc(-c3cccc(C(=O)Nc4ccc(Cl)cc4)c3)cc(=O)c2c(OCC(=O)N[C@@H](Cc2ccccc2)C(=O)O)c1OC,96.3%
11,Cn1cc(-c2cc3nc(-c4c[nH]c5ccc(Cl)cc45)cc(N)n3n2)c2ccccc21,-76.5% (active)
12,C#C[C@]1(O)CC[C@H]2[C@@H]3CC=C4c5sc(-c6ccc([N+](=O)[O-])cc6)nc5CC[C@]4(C)[C@H]3CC[C@@]21C,-5.59% (active)
13,O=C(CSc1nc2ccccc2c(=O)[nH]1)NCCN1CCCCC1,90.6%
14,C#CCOc1cc(N(CC)CC)ccc1C(C(=O)NC(C)(C)C)N(C(=O)C1CCc2cc(F)ccc2O1)c1ccc(F)c(Cl)c1 (stereo not given),60.5%
15,O=c1oc2ccccc2cc1-c1csc(N2N=C(c3ccccc3)CC2c2ccc(N3CCOCC3)cc2)n1 (stereo not given),101%
16,Cn1cc(-c2cc(N)n3nc(-c4cn(C)c5ncccc45)cc3n2)c2cccnc21,77%
17,COc1ccc(-c2ccnc(SCc3cc4cc(OC)ccc4[nH]c3=O)n2)cc1,11.8%
18,CCOc1ccc(-c2c(C#N)c(-c3ccc(Cl)cc3)nc3n[nH]c(-c4ccc(Cl)cc4)c23)cc1OC,64.9%
19,CN(C)c1ccnc(NCCCSC(c2ccccc2)(c2ccccc2)c2ccccc2)c1,41.1%

row,SMILES,growth
1,O=C(Cn1c(/C=C/c2ccccc2)nc2ccccc2c1=O)Nc1ccccc1,57.2%
2,O=C(O)c1cccc(-c2ccc(/C=N/NC(=O)c3[nH]c4ccc(Br)cc4c3-c3ccccc3)s2)c1,0.263% (active)
3,C#CCOc1cc(N(CC)CC)ccc1C(C(=O)NC(C)(C)C)N(C(=O)C1CCc2cc(F)ccc2O1)c1cc(C)cc(C)c1 (stereo not given),19.6%
4,COc1cc2c(c(OC)c1OC)C(=O)CC(c1cccc(NC(=O)c3cc(NC(=O)[C@@H](N)CO)ccc3C)c1)O2 (stereo not given in full),93%
5,C#CCOc1ccc(/C=N/Nc2nc(-c3ccc(F)cc3)cs2)cc1OC,46.9%
6,Cc1cc2c(cc1Cl)C(=O)/C(=C/c1ccc(F)cc1)O2,65.8%
7,Cn1cc(-c2cc3nc(-c4cn(C)c5ncccc45)cc(N)n3n2)c2cc(Cl)ccc21,-85.1% (active)
8,COc1ccc2[nH]cc(-c3cc(N)n4nc(-c5cn(C)c6ccccc56)cc4n3)c2c1,-75.9% (active)
9,COc1ccc(Cc2nn(CC(=O)N/N=C/c3ccc(F)cc3)c(=O)c3c(C)noc23)cc1,64.5%
10,Cc1ccc(NCC(=O)Cn2cc(COc3ccc(C=Nc4cnc5ccccc5c4)cc3)nn2)cc1,104%
11,Cc1cccc(NC(=O)CN2CCN(c3ncnc4c3cnn4-c3ccccc3)CC2)c1,-39.6% (active)
12,Cn1cc(-c2nc(N)nnc2-c2c[nH]c3ccc(F)cc23)c2cc(Br)cnc21,-52.3% (active)
13,COc1ccc2[nH]cc(-c3nnc(N)nc3-c3cn(C)c4ncc(Br)cc34)c2c1,50.3%
14,COc1ccc(NC(=O)[C@H](C)N)cc1C(=O)Nc1cccc(C2CC(=O)c3c(cc(OC)c(OC)c3OC)O2)c1 (stereo not given in full),81.7%
15,CC1(C)CC[C@]2(C(=O)O)CC[C@]3(C)C(=CCC4[C@@]5(C)C[C@@H](O)[C@@H]6OC(c7ccco7)OC[C@@]6(C)C5CC[C@]43C)C2C1 (stereo not given in full),20.7%
16,COc1ccc2c(c1)c(/C=N/Nc1ccc3ccccc3n1)cn2C,3.83% (active)
17,Cc1ccc(S(=O)(=O)c2nc(S(=O)(=O)c3ccc(C)cc3)c(N3CCN(C)CC3)s2)cc1,15.2%
18,COc1cc2c(c(OC)c1OC)C(=O)CC(c1cccc(NC(=O)c3cc(NC(=O)[C@H](C)N)ccc3Cl)c1)O2 (stereo not given in full),1.34% (active)
19,Cc1ccc(C(=O)C(c2c[nH]c3ccccc23)c2c[nH]c3ccccc23)cc1,-1.59% (active)
